# The panel holds about 83,000 compounds, 20% with a hit somewhere; the sample as a whole holds those more often.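 48-hour exposure, single concentration, 96-well plates; percent growth endpoint where 0 means no net growth. Active: below 10.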 Values without a mark were called inactive. Activity calls are given as the source filed them.
# How the values were obtained:
# Experiment in all cases: NCI-60 one-dose screen, 48 h (100 = growth as untreated, 0 = no growth, -100 = all killed)
# Conditions in all cases: 10 µM unless noted
# [1] = test system: T-47D breast
# [2] = test system: BT-549 breast
# [3] = test system: MDA-MB-435 melanoma
# [4] = test system: SW-620 colon
# [5] = test system: MCF7 breast
# [6] = test system: HCT-116 colon
# [7] = test system: KM12 colon
# [8] = test system: HCC-2998 colon
Structure (SMILES),growth [1],growth [2],growth [3],growth [4],growth [5],growth [6],growth [7],growth [8]
O=C(NO)c1ccc(-n2nc(-c3ccccc3)c3ccccc32)cc1,37.3%,67.2%,84.7%,41.2%,22.4%,7.64% (active),71.8%,
COc1cc2cc(Oc3cccc(NC(=O)Nc4cc(C(F)(F)F)cc(C(F)(F)F)c4)c3)c(C)nc2cc1OC,7.52% (active),1.44% (active),-2.55% (active),15.9%,0.59% (active),3.73% (active),5.61% (active),
COc1ccc(/C=C2\Oc3cc(OCCCCCN4CCCCC4)ccc3C2=O)cc1OC,,69.4%,99.2%,-61.3% (active),70.9%,-51.2% (active),80.4%,94.7%
CCN(CC)c1ccc(/C=N/NC(=O)CSc2nc3ccccc3c(=O)n2Cc2ccc(S(N)(=O)=O)cc2)c(O)c1,6.32% (active),33.6%,13.8%,21.4%,13.3%,21.5%,15.2%,
C=C(C)[C@@H]1CC[C@]2(C(=O)N3CCN(C)CC3)CC[C@]3(C)[C@H](CC[C@@H]4[C@@]5(C)CC[C@H](O)C(C)(C)[C@@H]5CC[C@]43C)[C@@H]12,-73.8% (active),-51.8% (active),-82.1% (active),-74.8% (active),-79.6% (active),-98.3% (active),-80.7% (active),
C=C1C(=O)O[C@H]2[C@H]1CC/C(CNC(=O)/C=C/c1cccc(OC)c1)=C\CC[C@@]1(C)O[C@@H]21,-4.32% (active),-12.3% (active),16.7%,-61.9% (active),-7.47% (active),-62.2% (active),80%,
COc1cc(-c2n/c(=C\c3c(O)[nH]c4ccc(Cl)cc34)cc3c2=Nc2ccccc2-3)ccc1F,56%,85.9%,21.3%,-1.7% (active),-54.2% (active),-45.8% (active),4.87% (active),
N#Cc1c(NC(=O)NCc2ccccc2)sc2c1CCCCC2,37.8%,26.2%,-40.5% (active),21.5%,19.1%,8.9% (active),12.6%,
CN(C)CCC(=O)c1ccc([N+](=O)[O-])cc1,89.4%,,104%,106%,89.4%,103%,113%,106%
COc1cc(/C=C2\COc3ccc(-c4ccccc4)cc3C2=O)cc(OC)c1,70.3%,74.7%,66%,62.8%,57.3%,62.1%,68.5%,
Nc1ccccc1NC(=O)c1ccc(-n2nc(-c3ccccc3)c3ccccc32)cc1,76.9%,-92.3% (active),92.2%,84.8%,57.1%,58.1%,91.4%,
OC(c1ccc(F)c(C(F)(F)F)c1)c1cnccc1NC1CCCCC1 (centres undefined),41.5%,90.5%,78.5%,58.3%,58.4%,36.4%,70.6%,
COc1ccc(C(=O)c2cc(OC)c(OC)c(OC)c2)cc1O,,12%,-41.1% (active),22.3%,6.25% (active),4.24% (active),9.38% (active),12.4%
COc1cc2cc(CN3CCN(c4nccc(-c5ccc6ccccc6c5)n4)CC3)c(=O)[nH]c2cc1OC,,95.6%,91.1%,-55% (active),42.8%,-25.4% (active),83.4%,101%
CC(C)N1C(=O)S/C(=C2/SC(=O)N(C(C)C)C2=O)C1=O,,93.6%,100%,102%,97.9%,105%,99.9%,104%
COc1ccc(C(C)=O)c(OC)c1,,106%,119%,106%,92%,103%,110%,105%
O=C1/C=C/[C@@H](O)[C@@H]2C[C@@H](O)C[C@H]2/C=C/CCC[C@H](CCc2ccc3ncccc3c2)O1,,7.66% (active),5.74% (active),-14.2% (active),2.74% (active),-53.6% (active),-40.3% (active),
O=C1OC(Cc2ccccc2)C1c1ccccc1 (centres undefined),,95.1%,102%,107%,98.1%,90.8%,101%,99.5%
O=C(Nc1ccc(-c2ccc3c(c2)NC(=O)/C3=C\c2ccc[nH]2)cc1)NC1CC1,,103%,98.6%,103%,15.8%,96.6%,19.1%,107%
Cc1nnc2c(Cc3ccccc3)nc3ccccc3n12,,91.8%,93.2%,97.3%,97.9%,93.1%,97.5%,97.8%
ClC1=C(Br)C(Br)(Br)C(=C(Br)Br)C1(Br)Br,,113%,107%,54%,76.8%,79.9%,101%,115%
CCOC(=O)Oc1c(OC)cc(C(=O)c2ccc(OC)c(OC(=O)CCl)c2OC)cc1OC,,42.4%,-35.9% (active),21.9%,16.6%,11.4%,21.9%,43.3%
COc1cccc(-c2cc(C(=O)Nc3ccc(/C=C/c4ccc(OC5CCN(C)CC5)cc4)cc3)ccc2OC)c1,,23.1%,-77.4% (active),-60.5% (active),-34.9% (active),-93.4% (active),-72.8% (active),74.9%
C=C1C(=O)O[C@H]2[C@H]1CC/C(CNC(=O)C(C)c1ccc(CC(C)C)cc1)=C\CC[C@@]1(C)O[C@@H]21 (some centres undefined),,-39.5% (active),0.546% (active),-59% (active),4.24% (active),-87.8% (active),57.8%,-5.64% (active)
CCOc1cccc(-c2nc(N)nc(Nc3ccccc3SSc3ccccc3Nc3nc(N)nc(-c4cccc(OCC)c4)n3)n2)c1,,78.7%,88.8%,76.4%,70.1%,57.2%,40.6%,97.8%
